CYP2C19 inh = human CYP2C19 inhibition; CYP2C19 Supersomes, luciferin-H EGE luminescence, 30 min; P33261; 21% of 96,000 active; inhibition, % at 5 µM;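 active = CYP2C19 inhibition above a set limit at 5 µM in the primary screen, cut at about 50% in these data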;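 also: plate controls were negative control wells for no effect and 2.5 mM tranylcypromine positive control for full effect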
Target sequence (P33261 whole entry, looked up): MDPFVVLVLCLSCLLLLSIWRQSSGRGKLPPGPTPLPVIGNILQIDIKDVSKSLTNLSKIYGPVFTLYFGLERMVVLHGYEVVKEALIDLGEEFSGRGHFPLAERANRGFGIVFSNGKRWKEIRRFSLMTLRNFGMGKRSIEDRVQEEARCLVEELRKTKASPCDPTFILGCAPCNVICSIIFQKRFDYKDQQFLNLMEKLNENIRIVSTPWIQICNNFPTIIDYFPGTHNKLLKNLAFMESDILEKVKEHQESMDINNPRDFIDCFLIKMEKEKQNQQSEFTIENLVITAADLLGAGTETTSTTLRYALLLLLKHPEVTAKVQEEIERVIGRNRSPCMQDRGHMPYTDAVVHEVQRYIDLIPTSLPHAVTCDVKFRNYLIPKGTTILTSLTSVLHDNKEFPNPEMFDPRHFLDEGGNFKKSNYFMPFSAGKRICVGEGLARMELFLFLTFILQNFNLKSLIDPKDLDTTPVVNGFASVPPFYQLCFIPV
Mac1 fbg inh = CD11b/CD18-fibrinogen binding inhibition; P05107+P11215; K562 CD11b/CD18 adhesion to fibrinogen, ATPlite luminescence; Mn2+ added to activate the integrin; inhibition, % at 10 µM; 0.54% of 93,000 active; AID 1497;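 active = primary inhibition of 50% or more at 10 µM, then 40% or more on retest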
CYP2C9 inhib = blocks human cytochrome P450 2C9 | CYP2C9 Supersomes, luciferin-H conversion, luminescence | inhibition, % at 5 µM | AID 777 | 20% of 96,000 active | P11712;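 active = blocking of liver enzyme CYP2C9 beyond about 50% at 5 µM, limit read from the data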
CD11b adhes enh = CD11b/CD18-fibrinogen binding enhancement; 0.07% of 93,000 active; K562 CD11b/CD18 adhesion to fibrinogen, ATPlite luminescence; activation, % at 10 µM; AID 1499;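 active = 10 µM primary screen giving 50% or more activity, confirmed by 40% or more on retest at that dose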
CYP2C9 activ = increases human cytochrome P450 2C9 activity | P11712 | recombinant CYP2C9, luciferin-H conversion, luminescence; active compounds read high; factor 1 = untreated enzyme, 0 = blocked | activation factor at 5 µM | 1.4% of 96,000 active | AID 1024;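 active = activation factor of 2 or more for CYP2C9 at a 5 µM dose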;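 also: 0 = sulfaphenazole-blocked wells and 1 = vehicle-only wells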
CYP2C19 act = increases human CYP2C19 enzyme activity | P33261 | recombinant CYP2C19, luciferin-H EGE luminescence; active compounds read high; 0 = fully inhibited enzyme, 1 = untreated enzyme | activation factor at 5 µM | 96,000 tested, under 10 active;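 active = activation factor of at least 2 at 5 µM in the primary screen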;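 also: 0 = wells with 2.5 mM tranylcypromine and 1 = vehicle-only wells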
* marks the source's active call; other numbers are inactive results. The list is not random: actives were taken first. Their share in the collection is about 28%.

What do the screens show for `COc1ccc(-n2nc(C(=O)NCC(=O)NCc3ccco3)c3ccccc3c2=O)c(OC)c1`?
CYP2C19 inh: -28; Mac1 fbg inh: -7; CYP2C9 inhib: 72*; CD11b adhes enh: -4; CYP2C9 activ: 0.3; CYP2C19 act: 1.3

What do the screens show for `N#C/C(=C/c1ccccc1)c1nn(CCO)c(N)c1C#N`?
CYP2C19 inh: 94*; Mac1 fbg inh: -34; CYP2C9 inhib: 77*; CD11b adhes enh: 4; CYP2C9 activ: 0.2; CYP2C19 act: 0.1

What do the screens show for `Cc1cc(C)n(CC(O)Cn2c3ccc(Cl)cc3c3cc(Cl)ccc32)c(=O)n1` (stereo not given)?
CYP2C19 inh: 58*; Mac1 fbg inh: 6; CYP2C9 inhib: 95*; CD11b adhes enh: 6; CYP2C9 activ: 0.1; CYP2C19 act: 0.4

What do the screens show for `O=C(NC(Cc1c[nH]c2ccccc12)C(=O)O)c1ccccc1` (stereo not given)?
CYP2C19 inh: 7; Mac1 fbg inh: -5; CYP2C9 inhib: 34; CD11b adhes enh: -1; CYP2C9 activ: 0.7; CYP2C19 act: 0.9

How did O=C(NCCCCNC(=O)c1ccc(Br)s1)c1ccc(Br)s1 do in these assays?
CYP2C19 inh: 12; Mac1 fbg inh: 2; CYP2C9 inhib: 46; CD11b adhes enh: -2; CYP2C9 activ: 0.5; CYP2C19 act: 0.9

How did Clc1cccc(Cl)c1CSc1nnc(/C=C/c2ccccc2)o1 do in these assays?
CYP2C19 inh: 24; Mac1 fbg inh: -1; CYP2C9 inhib: 8; CD11b adhes enh: 2; CYP2C9 activ: 0.9; CYP2C19 act: 0.8

Results for Cc1cccc(OCCCC(=O)N2CCCc3ccccc32)c1C ?
CYP2C19 inh: 83*; Mac1 fbg inh: 17; CYP2C9 inhib: 16; CD11b adhes enh: 2; CYP2C9 activ: 0.8; CYP2C19 act: 0.2

How did Cc1cnc(C(=O)N2CCN(S(=O)(=O)c3ccc4ccccc4c3)CC2)cn1 do in these assays?
CYP2C19 inh: 23; Mac1 fbg inh: -11; CYP2C9 inhib: -15; CD11b adhes enh: -6; CYP2C9 activ: 1.2; CYP2C19 act: 0.8

How did COc1cccc(C(c2nnnn2C(C)(C)C)N2CCN(C3CCCCC3)CC2)c1OC (stereo not given) do in these assays?
CYP2C19 inh: 4; Mac1 fbg inh: -16; CYP2C9 inhib: 8; CD11b adhes enh: 0; CYP2C9 activ: 0.9; CYP2C19 act: 1

What do the screens show for `CCN(C(=O)Cc1c(C(=O)O)[nH]c2ccccc12)c1cc(OC)ccc1OC`?
CYP2C19 inh: -18; Mac1 fbg inh: 40; CYP2C9 inhib: 14; CD11b adhes enh: 0; CYP2C9 activ: 0.9; CYP2C19 act: 1.2

How did O=C(CSCc1ccccc1)Nc1nccs1 do in these assays?
CYP2C19 inh: 50*; Mac1 fbg inh: 10; CYP2C9 inhib: 44; CD11b adhes enh: 0; CYP2C9 activ: 0.6; CYP2C19 act: 0.5

What do the screens show for `Cc1ccc2cc3cc(C(=O)N4CCN(C(=O)c5ccco5)CC4)sc3nc2c1`?
CYP2C19 inh: 64*; Mac1 fbg inh: -52; CYP2C9 inhib: 47; CD11b adhes enh: -1; CYP2C9 activ: 0.5; CYP2C19 act: 0.4

What do the screens show for `CC(=O)n1nc(-c2cccc(C)c2)nc1SCC(=O)Nc1ccccc1`?
CYP2C19 inh: 55*; Mac1 fbg inh: -37; CYP2C9 inhib: 61*; CD11b adhes enh: 5; CYP2C9 activ: 0.4; CYP2C19 act: 0.4

Results for Cn1nc(C(C)(C)C)cc1C(=O)NCc1ccc(N2CCCC2=O)cc1 ?
CYP2C19 inh: -10; Mac1 fbg inh: 84*; CYP2C9 inhib: -22; CD11b adhes enh: -6; CYP2C9 activ: 1.2; CYP2C19 act: 1.1

Results for COc1cccc(OCc2nc3ncc(Br)cc3[nH]2)c1 ?
CYP2C19 inh: 54*; Mac1 fbg inh: -12; CYP2C9 inhib: 35; CD11b adhes enh: 1; CYP2C9 activ: 0.6; CYP2C19 act: 0.5

Results for COC(=O)c1ccccc1NC(=S)NC(NC(=O)COc1ccccc1)C(Cl)(Cl)Cl (stereo not given) ?
CYP2C19 inh: 0; CYP2C9 inhib: 10; CYP2C9 activ: 0.9; CYP2C19 act: 1

Results for O=C(COC(=O)c1c[nH]c(=O)[nH]c1=O)NCc1ccccc1 ?
CYP2C19 inh: -18; Mac1 fbg inh: 4; CYP2C9 inhib: 4; CD11b adhes enh: -5; CYP2C9 activ: 1; CYP2C19 act: 1.2

What do the screens show for `CCN=C1SC(CC(=O)NC(N)=O)C(=O)N1CC` (stereo not given)?
CYP2C19 inh: 3; Mac1 fbg inh: -14; CYP2C9 inhib: -13; CD11b adhes enh: -5; CYP2C9 activ: 1.1; CYP2C19 act: 1

How did O=[N+]([O-])c1ccc(Cl)c(/C=N/N2CCN(Cc3ccccc3Cl)CC2)c1 do in these assays?
CYP2C19 inh: 19; CYP2C9 inhib: -108; CYP2C9 activ: 2.1*; CYP2C19 act: 0.8

What do the screens show for `CCCc1cc(=O)[nH]c(SCc2cc(Cl)ccc2OC(F)F)n1`?
CYP2C19 inh: 28; CYP2C9 inhib: 60*; CYP2C9 activ: 0.4; CYP2C19 act: 0.7

What do the screens show for `CCCC(C(=O)NCc1ccco1)N(C(=O)CNS(=O)(=O)c1ccc(Cl)cc1)C1CCCC1` (stereo not given)?
CYP2C19 inh: 92*; Mac1 fbg inh: 9; CYP2C9 inhib: 80*; CD11b adhes enh: -4; CYP2C9 activ: 0.2; CYP2C19 act: 0.1

How did CCOC(=O)c1nnn(-c2nonc2N)c1CNC(C)C do in these assays?
CYP2C19 inh: 49; Mac1 fbg inh: -11; CYP2C9 inhib: 11; CD11b adhes enh: -2; CYP2C9 activ: 0.9; CYP2C19 act: 0.5

Results for Cc1nn(Cc2ccc(Cl)cc2Cl)c(C)c1NC(=O)c1nn(C)cc1Cl ?
CYP2C19 inh: 6; CYP2C9 inhib: -18; CYP2C9 activ: 1.2; CYP2C19 act: 0.9

What do the screens show for `CNC(=O)CSCc1c(Cl)cccc1Cl`?
CYP2C19 inh: 15; Mac1 fbg inh: -5; CYP2C9 inhib: -1; CD11b adhes enh: 4; CYP2C9 activ: 1; CYP2C19 act: 0.9

What do the screens show for `Cn1c(-c2sc(=S)n(-c3ccccc3)c2N)nc2ccccc21`?
CYP2C19 inh: -9; CYP2C9 inhib: -7; CYP2C9 activ: 1.1; CYP2C19 act: 1.1

How did CCn1c(=O)n(CC)c2cc(S(=O)(=O)Nc3c(C)cccc3C)ccc21 do in these assays?
CYP2C19 inh: 94*; Mac1 fbg inh: -5; CYP2C9 inhib: 67*; CD11b adhes enh: -6; CYP2C9 activ: 0.3; CYP2C19 act: 0.1

Results for O=[N+]([O-])c1ccc(N/N=C/c2c[nH]c3ccccc23)cc1 ?
CYP2C19 inh: 14; CYP2C9 inhib: 58*; CYP2C9 activ: 0.4; CYP2C19 act: 0.9

How did Cc1[nH]c2ccccc2c1C(=O)COC(=O)C1CC(=O)N(Cc2ccccc2)C1 (stereo not given) do in these assays?
CYP2C19 inh: 78*; Mac1 fbg inh: -12; CYP2C9 inhib: 67*; CD11b adhes enh: 1; CYP2C9 activ: 0.3; CYP2C19 act: 0.2

What do the screens show for `COc1ccc(Cl)cc1N(CC(=O)Nc1ccccc1C(=O)NCc1ccco1)S(C)(=O)=O`?
CYP2C19 inh: 46; Mac1 fbg inh: 10; CYP2C9 inhib: 51*; CD11b adhes enh: 0; CYP2C9 activ: 0.5; CYP2C19 act: 0.5

What do the screens show for `CCC(C)NC(=O)Cn1cnc2sc(C)cc2c1=O` (stereo not given)?
CYP2C19 inh: 7; CYP2C9 inhib: 12; CYP2C9 activ: 0.9; CYP2C19 act: 0.9

High-throughput results from PubChem BioAssay.
